The values that follow come from PubChem BioAssay (NCATS).

Molecules are shown by their SMILES. Unmarked numbers belong to inactive results. Results filed as inconclusive are left out. Where a call stands in place of a potency, no number is given. Calls of active or inactive are those of the source. The call rests on the fitted dose curve; in most records, active means well fitted curve in the direction sought with a large enough effect; inconclusive means small, poorly fitted or top-dose-only effect, or another doubt; inactive means no such curve, though single readings can be large; an effect the other way counts as inactive or inconclusive. *1 amine or outer side, *2 acyl side, *3 side chain or, on linkers, in order; H or OH if unused. Where a SMILES comes first, the peptide text is derived from it. [ ]: non-standard residue; d: D form. X4 = CC(C)=CCc1cc(C(O)C(N[*:1])C(=O)[*:2])ccc1O

For the first assay, the target named is Luciferin 4-monooxygenase (Photinus pyralis) (UniProt P08659). Briefly: Primary firefly luciferase (FLuc) qHTS assay for identification of artifact compounds. (AID 1845220). Further: nearly all actives have a fitted effect of over 60% in size. The settings on record: purified firefly luciferase, luminescence, 5 min; series mostly up to 54.1 µM. The method in brief: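 qHTS, 15 min compound preincubation with substrate (10 uM luciferin, 10 uM ATP) at RT, then 10 nM FLuc; 5 min; luminescence; % inhibition vs no-enzyme/DMSO controls, 4-parameter Hill fit.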
For orientation: qHTS replaces the single test concentration by a dilution series.
Regarding `CC1CC[C@]2(C(=O)O)CC[C@]3(C(=O)O)C(=CCC4[C@@]5(C)CC[C@H](O[C@@H]6O[C@H](CO)[C@@H](O)[C@H](O)[C@H]6O)C(C)(C)C5CC[C@]43C)C2C1C` (stereo not given in full), the Potency entry was “inactive”.
On the same count and under the same terms, the entry for `C[C@H]1CC(=O)Nc2cccc(-c3cnn(C(C)(C)C)c3)c2N1` is “inactive”; for `CC12CCC(OC3OC(CO)C(O)C(OC4OC(CO)C(O)C(O)C4O)C3O)CC1CCC1C2CCC2(C)/C(=C3/COC(=O)C3)CCC12O` (stereo not given) it is “inactive”; for `NC(=O)[C@H]1CCS[C@@H]2C[C@]3(CCCN3C(=O)Cc3ccc(NC(=O)COc4ccc(Cl)cc4Cl)cc3)C(=O)N12` it is “inactive”.
Still for that read-out and setting: in the case of `O=C(O)CC(=O)OC[C@H]1O[C@@H](Oc2ccc3c(c2)OC[C@H]2c4cc5c(cc4O[C@@H]32)OCO5)[C@H](O)[C@@H](O)[C@@H]1O` it was “inactive”; in that of `COC(=O)C1=CO[C@@H](O[C@@H]2O[C@H](CO)[C@@H](O)[C@H](O)[C@H]2O)[C@@H]2[C@@](C)(O)[C@@H](OC(=O)/C=C/c3ccc(O)cc3)C[C@]12O`, “inactive”.
Take `CC(C)=CCc1cc(C(O)C2NC(=O)CNC(=O)C(Cc3c[nH]c4ccccc34)NC(=O)C3CCCN3C(=O)CNC(=O)C(C(C)C)NC(=O)CNC2=O)ccc1O` (stereo not given) (cyclo(G[X4]GVGPW); configuration not given here): the activity change, negative = inhibition is -7.99% [at 11.6 µM].
For the molecule `C[C@@H]1CN(Cc2ccccc2)C[C@H]1c1nc2c(cnn2C2CCOCC2)c(=O)[nH]1`, the Potency entry was “inactive”.
Still for that read-out and setting: the entry for `C=C[C@]1(C)C=C2CCC3C(C)(CCC[C@@]3(C)C(=O)O)C2CC1` (stereo not given in full) is “inactive”.
Turning to `C=CC(C)(CC/C=C(\C)C(=O)OC)OC1OC(COC(=O)CC(C)(O)CC(=O)O)C(OC2OC(CO)C(O)C(O)C2O)C(O)C1O` (stereo not given), the Potency result is “inactive”.
On the same count and under the same terms, in the case of `O=C(NCc1cccc(O)c1)Nc1nc(-c2ccncc2)cs1` it was “inactive”; in that of `C[C@@H]1CC[C@]2(C(=O)O[C@@H]3O[C@H](CO)[C@@H](O)[C@H](O)[C@H]3O)CC[C@]3(C)C(=CCC4[C@@]5(C)C[C@@H](O)[C@H](O)[C@](C)(C(=O)O)C5CC[C@]43C)[C@@H]2[C@]1(C)O` (stereo not given in full), “inactive”; in that of `COC(=O)CC(O)CC(O)/C=C/c1c(C)ccc2c1C(O)CC(C)C2` (stereo not given), “inactive”.
`O=C1OCc2cc3cccc(O[C@@H]4O[C@H](CO)[C@@H](O)[C@H](O)[C@H]4O)c3c(O)c21`: the Potency entry was “inactive”.
As to `C=C1C[C@@]23CCC4[C@@](C)(CCC[C@@]4(C)C(=O)OC)C2CC[C@@H]1C3` (stereo not given in full), the Potency result was “inactive”.
The same measure, in the same setting: the entry for `CC1(C)C2CC=C(COC3OC(COC4OCC(O)(CO)C4O)C(O)C(O)C3O)C1C2` (stereo not given) is “inactive”.

Tested on in the next assay: not listed separately
Briefly: Primary fluorescence-based thiol-reactive (MSTI) qHTS assay for identification of artifact compounds. (AID 1845221). Further: nearly all actives have a fitted effect of over 65% in size. Further: potency means the concentration at half of the fitted maximal effect.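 On activity change, negative = thiol reactive: thiol-reactive compounds lower the probe fluorescence signal.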 The settings on record: MSTI thiol-reactivity probe, 1 h; series mostly up to 53.8 µM. The method in brief: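 Curve-fitted percent inhibition (4-parameter Hill) derived from fluorescence, Ex 525/Em 598 nm, scaled with Acetyl-MSTI and MSTI; 1 h incubation at room temperature.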
Consider `O=C(O)C(O[C@@H]1O[C@H](CO[C@@H]2O[C@H](CO)[C@@H](O)[C@H](O)[C@H]2O)[C@@H](O)[C@H](O)[C@H]1O)c1ccccc1` (stereo not given in full), for which the Potency result was “inactive”.
The same measure, in the same setting: in the case of `O=C(CC(c1ccccc1)c1ccccc1)N1CCN(C(c2ccccc2)c2ccccc2)CC1` it was “inactive”; in that of `CS(=O)(=O)N(CC(=O)NCC1CC1)c1cc(C(F)(F)F)ccc1Cl`, “inactive”.
Turning to `CCOc1cc(C(=O)N2CCC(N3CCN(C)CC3)CC2)ccc1Nc1ncc2c(n1)N(C1CCCC1)c1ccccc1C(=O)N2C`, the Potency result is “inactive”.
In the case of `Cc1cc(C(=O)Nc2cccc(C(=O)Nc3cccc(C(F)(F)F)c3)c2)on1`, the Potency result was “inactive”.
Still for that read-out and setting: the entry for `O=C(CCc1nnc2n(Cc3ccc(Cl)cc3)c(=O)c3ccccc3n12)NCCC1=CCCCC1` is “inactive”; for `CC(C)=CCC[C@](C)(O[C@@H]1O[C@H](CO)[C@@H](O)[C@H](O)[C@H]1O)[C@H]1CC[C@]2(C)[C@@H]1[C@H](O)CC1[C@@]3(C)CC[C@H](O)C(C)(C)C3[C@@H](O[C@@H]3O[C@H](CO)[C@@H](O)[C@H](O)[C@H]3O)C[C@]12C` (stereo not given in full) it is “inactive”.
Same read-out and setting: the entry for `CC(C)(C)c1ccc(S(=O)(=O)NCc2ccc(C(=O)Nc3cccnc3)cc2)cc1` is “inactive”.
For `C[C@@H]1C[C@H]2O[C@@H]2/C=C\C=C\C(=O)Cc2c(Cl)c(O)cc(O)c2C(=O)O1`, the activity change, negative = thiol reactive was -4.56% [at 11.5 µM].
On to `C=C1CC2C(C)(CCC(=O)O)C(C(C)(C)O)CCC2(C)C2C(=O)OC(C)(C(=O)OC)C(=O)C12C` (stereo not given), for which the Potency result was “inactive”.
The same measure, in the same setting: the entry for `O=C(O)CC1CCC(c2ccc(-c3ccc4nc(C(=O)NCc5ccc(OC(F)(F)F)cc5)cn4c3)cc2)CC1` (stereo not given) is “inactive”.
Turning to `O=C1NC(Cc2c[nH]c3ccccc23)C(=O)NC1Cc1cnc[nH]1` (stereo not given), the Potency result was “inactive”.
On the same count and under the same terms, the entry for `COc1ccc(Cl)c(Nc2nc3ccccc3nc2NS(=O)(=O)c2cccc(NC(=O)C(C)(C)N)c2)c1` is “inactive”; for `CC(=O)O[C@@H]1C[C@H](O)[C@@]23CO[C@H](O)[C@]1(C)C2C[C@@H](O)[C@]1(C)C3C(=O)[C@H](OC(C)=O)[C@@]2(C)[C@H](c3ccoc3)C[C@H]3O[C@]321` (stereo not given in full) it is “inactive”.
The same measure, in the same setting: the entry for `COc1ccc(-c2ccc(-c3cn(C(=O)N4CCCCC4c4ccccc4)nn3)cc2)cc1` (stereo not given) is “inactive”; for `CC1=C(C(=O)O)/C(=C/CO[C@@H]2O[C@H](COC(=O)/C=C/c3ccc(O)cc3)[C@@H](O)[C@H](O)[C@H]2O)C(O)C1` (stereo not given in full) it is 1.46 µM (active); for `O=C(Nc1ccn[nH]1)c1c(F)cccc1F` it is “inactive”.
On the same count and under the same terms, in the case of `CCOc1cc(C)c(Cl)cc1S(=O)(=O)n1cnc2ccccc21` it was “inactive”.
Consider `C[C@@H]1C(=O)O[C@H]2C[C@]34[C@H]5C[C@@H](C(C)(C)C)[C@]36[C@@H](OC(=O)[C@H]6O)O[C@]4(C(=O)O5)[C@]21O`, for which the Potency entry is “inactive”.
Take `COc1ccc([C@H]2CNC(=O)C2)cc1OC1CCCC1`: the Potency entry was “inactive”.
Same read-out and setting: in the case of `CC(C)[C@@H]1C(=O)N(S(C)(=O)=O)[C@@H]2CCN(C(=O)/C=C/CN3CCCCC3)[C@H]21` it was “inactive”; in that of `CC1(C)CC[C@]2(C(=O)O[C@@H]3O[C@H](CO)[C@@H](O)[C@H](O)[C@H]3O)CC[C@]3(C)C(=CCC4[C@@]5(C)C[C@@H](O)[C@H](O)[C@](C)(C=O)C5CC[C@]43C)[C@@H]2[C@@H]1O` (stereo not given in full), 3.98 µM (active); in that of `O=C(Nc1c(-c2cccs2)nc2ccccn12)c1ccc(Cl)cc1`, “inactive”.
Regarding `CC1CC[C@]2(C(=O)O)CC[C@]3(C(=O)O)C(=CCC4[C@@]5(C)CC[C@H](O[C@@H]6O[C@H](CO)[C@@H](O)[C@H](O)[C@H]6O)C(C)(C)C5CC[C@]43C)C2C1C` (stereo not given in full), the Potency result is “inactive”.
Turning to `C[C@H]1CC(=O)Nc2cccc(-c3cnn(C(C)(C)C)c3)c2N1`, the Potency entry was “inactive”.
The same measure, in the same setting: in the case of `CC12CCC(OC3OC(CO)C(O)C(OC4OC(CO)C(O)C(O)C4O)C3O)CC1CCC1C2CCC2(C)/C(=C3/COC(=O)C3)CCC12O` (stereo not given) it was “inactive”.
On the same count and under the same terms, in the case of `NC(=O)[C@H]1CCS[C@@H]2C[C@]3(CCCN3C(=O)Cc3ccc(NC(=O)COc4ccc(Cl)cc4Cl)cc3)C(=O)N12` it was “inactive”; in that of `O=C(O)CC(=O)OC[C@H]1O[C@@H](Oc2ccc3c(c2)OC[C@H]2c4cc5c(cc4O[C@@H]32)OCO5)[C@H](O)[C@@H](O)[C@@H]1O`, “inactive”; in that of `COC(=O)C1=CO[C@@H](O[C@@H]2O[C@H](CO)[C@@H](O)[C@H](O)[C@H]2O)[C@@H]2[C@@](C)(O)[C@@H](OC(=O)/C=C/c3ccc(O)cc3)C[C@]12O`, 3.27 µM (active).
In the case of `CC(C)=CCc1cc(C(O)C2NC(=O)CNC(=O)C(Cc3c[nH]c4ccccc34)NC(=O)C3CCCN3C(=O)CNC(=O)C(C(C)C)NC(=O)CNC2=O)ccc1O` (stereo not given) (cyclo(G[X4]GVGPW); configuration not given here), the activity change, negative = thiol reactive is 158% [at 11.5 µM].
Consider `C[C@@H]1CN(Cc2ccccc2)C[C@H]1c1nc2c(cnn2C2CCOCC2)c(=O)[nH]1`, for which the Potency result is “inactive”.
Still for that read-out and setting: in the case of `C=C[C@]1(C)C=C2CCC3C(C)(CCC[C@@]3(C)C(=O)O)C2CC1` (stereo not given in full) it was “inactive”.
`C=CC(C)(CC/C=C(\C)C(=O)OC)OC1OC(COC(=O)CC(C)(O)CC(=O)O)C(OC2OC(CO)C(O)C(O)C2O)C(O)C1O` (stereo not given): the Potency result is “inactive”.
Still for that read-out and setting: in the case of `O=C(NCc1cccc(O)c1)Nc1nc(-c2ccncc2)cs1` it was “inactive”.
The same measure, in the same setting: the entry for `C[C@@H]1CC[C@]2(C(=O)O[C@@H]3O[C@H](CO)[C@@H](O)[C@H](O)[C@H]3O)CC[C@]3(C)C(=CCC4[C@@]5(C)C[C@@H](O)[C@H](O)[C@](C)(C(=O)O)C5CC[C@]43C)[C@@H]2[C@]1(C)O` (stereo not given in full) is “inactive”; for `COC(=O)CC(O)CC(O)/C=C/c1c(C)ccc2c1C(O)CC(C)C2` (stereo not given) it is “inactive”.
On the same count and under the same terms, the figure for `O=C1OCc2cc3cccc(O[C@@H]4O[C@H](CO)[C@@H](O)[C@H](O)[C@H]4O)c3c(O)c21` is 1.65 µM (active).
On to `C=C1C[C@@]23CCC4[C@@](C)(CCC[C@@]4(C)C(=O)OC)C2CC[C@@H]1C3` (stereo not given in full), for which the Potency entry was “inactive”.
The same measure, in the same setting: in the case of `CC1(C)C2CC=C(COC3OC(COC4OCC(O)(CO)C4O)C(O)C(O)C3O)C1C2` (stereo not given) it was “inactive”.
